From PubChem
HEK293 tox – kills HEK 293 cells; Potency, µM (top dose mostly 115 µM), inactives show at the top dose activity change, negative = cytotoxicity, most hits filed as inhibitors; 94,000 compounds, 6.6% hits; HEK 293 viability, ATP luminescence (CellTiter-Glo), 48-72 h; note: nearly all actives have a fitted effect of over 60% in size
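Cytotoxicity was scored by loss of ATP-coupled luminescence (CellTiter-Glo) in HEK 293 cells. Compound treatment ran 48 or 72 hr at 37 degree Celsius, 5% CO2, 95% humidity.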
FLuc inh – Photinus pyralis luciferase inhibition. 76,000 compounds, 2.5% hits. purified P. pyralis luciferase, luminescence, biochemical. Potency, µM (highest dose often 115 µM), usual class: inhibitors; note: nearly all actives have a fitted effect of over 65% in size
Target sequence (P08659 whole entry, looked up): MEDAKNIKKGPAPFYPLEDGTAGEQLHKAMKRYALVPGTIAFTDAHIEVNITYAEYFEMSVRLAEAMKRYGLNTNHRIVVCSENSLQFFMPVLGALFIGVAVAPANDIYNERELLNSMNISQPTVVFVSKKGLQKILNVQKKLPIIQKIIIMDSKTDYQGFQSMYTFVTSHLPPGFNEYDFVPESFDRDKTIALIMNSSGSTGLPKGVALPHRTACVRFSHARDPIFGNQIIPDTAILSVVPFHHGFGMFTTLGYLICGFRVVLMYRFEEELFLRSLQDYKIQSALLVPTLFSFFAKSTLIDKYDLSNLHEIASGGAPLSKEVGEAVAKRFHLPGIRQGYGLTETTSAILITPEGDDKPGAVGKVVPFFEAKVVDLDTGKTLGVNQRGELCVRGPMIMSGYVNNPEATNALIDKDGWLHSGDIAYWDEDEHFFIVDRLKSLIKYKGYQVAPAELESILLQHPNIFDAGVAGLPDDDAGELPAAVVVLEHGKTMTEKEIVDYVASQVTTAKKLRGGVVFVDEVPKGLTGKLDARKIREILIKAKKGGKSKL
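Purified P. pyralis luciferase (10nM final) in 50mM Tris acetate pH 7.5, 10mM Mg acetate, 0.01% Tween-20, 0.05% BSA with 10uM D-luciferin and 10uM ATP. Compounds titrated qHTS. Luminescence imaged on CCD.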
3T3 cytotox – kills NIH 3T3 cells; AID 1345082; Potency, µM (top dose mostly 96.7 µM), without a hit: at the top dose activity change, negative = cytotoxicity, hits mostly inhibitors; NIH 3T3 viability, CellTiter-Glo ATP luminescence, 48-72 h; 94,000 compounds, 4.3% hits; note: nearly all actives have a fitted effect of over 55% in size
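Cytotoxicity was measured by CellTiter-Glo ATP luminescence after 48 or 72 h compound exposure at 37 °C. Mouse NIH 3T3 fibroblasts were seeded at 400 cells/well and dosed by 23 nL pin transfer.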
NPR1 antag – human Npr1 receptor antagonism; P16066; HEK293 hNpr1 GloSensor cGMP, ANP-stimulated luminescence; Potency, µM (series often up to 46.3 µM), without a hit: at the highest dose activity change, negative = inhibition, hits mostly inhibitors; 76,000 compounds, 1.6% hits; AID 1347048; calls by dose curve; note: nearly all actives have a fitted effect of over 60% in size
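HEK293 cells stably expressing human Npr1 and cGMP GloSensor pGS-40F, loaded 2 h with 2% GloSensor reagent, given compound 30 min at room temperature. Luminescence read before and 20 min after 0.1 nM hNppA.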
* hit, by the source's call; i = inactive; ? = inconclusive; . = not tested or not shown; ! = not active in a repeat; [ ] = another dose, or the depositor's remark. Compounds with a hit are over-represented: about 11% of the library has one in this group of screens. Unless noted, calls come from the whole dose curve; as a rule, active = well fitted curve in the direction sought with a large enough effect; inconclusive = small, poorly fitted or top-dose-only effect, or another doubt; inactive = no such curve, though single readings can be large; an effect the other way counts as inactive or inconclusive. % is set by controls: 0 for no effect and ±100 for the full control effect; potency is the fitted concentration of half-maximal effect.

SMILES	HEK293 tox	FLuc inh	3T3 cytotox	NPR1 antag
COC(=O)N1CCC(C(=O)N2CCCC(c3nc4ccncc4[nH]3)C2)CC1 (stereo not given)	1.8%	.	0.5%	.
Cc1sc2ccn(C)c(=O)c2c1C(=O)N1CCN(c2ccc(F)cc2)CC1	?	i	4.0%	-8.2%
O=C(NCc1cccc(F)c1)c1nc2c(o1)CCN(Cc1cccc(F)c1F)CC2	50.1µM*	i	44.7µM*	?
CCc1nc2c(c(-c3ccc(Cl)cc3)n1)CCN(Cc1ccsc1)CC2	?	i	?	7.1%
O=C1COCC2(CN1Cc1ccccc1)CN(c1cccnc1)C2	-28.9%[172 µM]	i	89.1µM*	-1.7%[70.6 µM]
COc1ccc(C(=O)N2CCCC2C(=O)N2CCC(c3nc4ccncc4[nH]3)C2)cc1 (stereo not given)	-7.1%	.	-14.8%	.
CCN(Cc1c(O)cccc1OC)CC1CCN(CCc2ccccc2C)CC1	?	i	?	-9.5%
Cc1c(CN2CCCC(CNC(=O)c3cccc4ccccc34)C2)[nH]c2ccccc12 (stereo not given)	17.8µM*	i	20µM*	-2.7%
O=C(NCc1ccncc1)c1nc2c(o1)CCN(Cc1ccccc1)CC2	?	i	-26.4%[138 µM]	-23.7%[70.6 µM]
Cc1nn(-c2ccccc2)c2c1C(C(C)C)N(C1CCN(C(=O)c3cccc(Cl)c3)CC1)C2=O (stereo not given)	17.8µM*	.	?	.
Cc1nc(CN2CC3(CCN(C)C3)c3cc(C(=O)NCc4cccs4)ccc32)cs1 (stereo not given)	?	i	79.4µM*	-4.5%[70.6 µM]
COCCNC(=O)c1cc(-c2ccc([S+](C)(=O)[O-])cc2)nc2c1cnn2C	-11.7%	.	-30.5%	.
Cc1nnc2ccc(N3CCCN(C(=O)C4CCCC4)CC3)nn12	-3.9%	.	-3.5%	.
CCCCn1c(=O)c(C(=O)N2CCN(C(=O)c3ccc(C)cc3)CC2)nc2cccnc21	-25.2%	.	?	.
Cc1ccc(C2NC(=O)N(CC(=O)Nc3ccc(F)c(F)c3)C3=C2C(=O)OC3)cc1 (stereo not given)	20µM*	i	?	-13.4%
O=C(C1CC=CCC1)N1CCc2[nH]nc(-c3ccc(C(F)(F)F)cc3)c2C1 (stereo not given)	25.1µM*	i	?	-6.3%
CS(=O)(=O)N1CCN(c2ccc3nnc(-c4ccccc4)n3n2)CC1	-1.6%	.	?	.
O=C(NCCN1CCCCC1)c1ccc(-c2ccc(N3CCCCC3)nc2)cc1	?	?	20µM*	-2.7%
COc1cccc(C(=O)N2CCC(n3cc(-c4nc(-c5ccccc5)no4)nn3)C2)c1 (stereo not given)	?	?	?	11.2µM*
O=C(NCc1ccccn1)c1ccc(-c2ccc(N3CCCCC3)nc2)cc1	22.4µM*	?	?	-26.3%
O=C(c1cn2cc(-c3ccccc3)sc2n1)N1CCCCC1	?	.	-33.3%[138 µM]	.
O=C(NC1CCN(Cc2cccc(-c3cccs3)c2)CC1)c1ccc(Cl)cc1	?	.	-21.0%	.
CC1CCCC(C)N1C(=O)c1cc(-c2cc(Cl)cc(Cl)c2)c2nncn2n1 (stereo not given)	-14.2%	.	?	.
COc1ccccc1-c1cccc(C(=O)N2CCN(C(=O)c3ccccc3C)CC2)c1	31.6µM*	.	35.5µM*	.
CC(C)C(=O)N1CCC2(CC1)NCCc1c2[nH]c2ccccc12	?	i	-18.4%	7.8%
SMILES	HEK293 tox	FLuc inh	3T3 cytotox	NPR1 antag
COc1ccc(-c2noc(-c3nc(C)no3)n2)cc1	-2.3%	i	3.2%	3.6%
OC1(c2ccc(F)cc2)CCN(c2nccc(-c3ccccn3)n2)CC1	?	i	-22.7%	-5.2%
CCN1c2cc(C(=O)NCc3ccc(OC)c(OC)c3)ccc2C(=O)N2CCCCCC21 (stereo not given)	44.7µM*	i	?	-9.5%
O=C(Nc1ccc(F)c(Cl)c1)N1CCCC(Cn2c(C3CC3)nc3cccnc32)C1 (stereo not given)	?	i	?	-19.6%
Cc1nn2c(c1-c1ccccc1C(C)C)N(Cc1ccc(C(=O)O)cc1)CCC2	?	i	7.08µM*	-0.4%[70.6 µM]
COCCN1Cc2ccc(NCC(C)C)nc2C(C)(C(=O)Nc2ccccc2)C1 (stereo not given)	?	i	?	-12.2%[70.6 µM]
Cc1ccccc1C(=O)N1CCC2(CC1)Cc1ccccc1NC2=O	35.5µM*	i	?	24.7%
Cn1ccc2c(C(=O)NCCC(N)=O)nc(-c3ccccc3)cc21	-2.8%[172 µM]	i	100µM*	1.6%[70.6 µM]
Cc1ccc(-c2nnc3ccc(NC4CCCCC4)nn23)nc1	70.8µM*	i	?	-17.1%[70.6 µM]
